Screens deposited in PubChem by The Scripps Research Institute Molecular Screening Center.
FBW7 act: human FBW7 E3 ligase activation, primary screen | AID 1259310 | AlphaScreen FBW7–phospho-cyclin E peptide binding, activator screen | Q969H0 | hit rate 0.13% among 650,000 | normalized activity (activation), % at 26.1 µM; in the data active = normalized activity above about 1.9%;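 note: purified mutant Fbw7 with reduced substrate affinity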
TEAD-YAP inh: TEAD-YAP interaction inhibition; HEK-TIYL cells, TEAD-Gal4/YAP UAS-luciferase luminescence; AID 1259422; hit rate 1.4% among 640,000; inhibition, % at 9.12 µM; in the data active = inhibition above about 32%;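 note: 0% = median of test compound wells and 100% = reference inhibitor wells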
MITF primary: inhibitors of human MITF | O75030 | AlphaScreen MITF homodimerization, bead proximity signal | inhibition, % at 2.6 µM | hit rate 0.91% among 650,000 | AID 1259374; in the data active = inhibition above about 50%;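 note: 0% = vehicle wells with protein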
Target sequence (O75030 whole entry, looked up): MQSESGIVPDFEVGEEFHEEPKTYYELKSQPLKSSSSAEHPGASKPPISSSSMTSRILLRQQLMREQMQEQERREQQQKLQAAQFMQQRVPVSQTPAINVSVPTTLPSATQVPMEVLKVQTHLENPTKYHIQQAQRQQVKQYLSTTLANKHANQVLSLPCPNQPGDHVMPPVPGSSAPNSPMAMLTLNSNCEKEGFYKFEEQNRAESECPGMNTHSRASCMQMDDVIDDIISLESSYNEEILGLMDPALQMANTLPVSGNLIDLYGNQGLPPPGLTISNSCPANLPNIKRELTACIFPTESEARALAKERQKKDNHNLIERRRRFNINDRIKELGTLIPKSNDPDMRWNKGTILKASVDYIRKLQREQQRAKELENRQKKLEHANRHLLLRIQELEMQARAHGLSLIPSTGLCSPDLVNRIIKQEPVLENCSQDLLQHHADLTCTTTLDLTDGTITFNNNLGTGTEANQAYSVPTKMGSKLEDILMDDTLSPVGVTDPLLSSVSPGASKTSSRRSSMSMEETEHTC
GPR151 ag: human GPR151 activation; activation, % at 11.2 µM; hit rate 1% among 650,000; PathHunter beta-arrestin GPR151 cells, luminescence; AID 1508602; Q8TDV0; in the data active = activation above about 4.9%;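 note: 0% = median of compound wells and 100% = cells with positive control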
MITF confirm: confirmation of human MITF inhibitors | shares compounds with MITF primary | AlphaScreen MITF homodimerization, biotin/His-MITF beads | inhibition, % at 2.6 µM | hit rate 16% among 4,700 | AID 1259372;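 active = inhibition above a cutoff derived from the DMSO control wells, cut at about 28% in these data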;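 note: 0% = MITF dimer wells with DMSO only; inhibitors lower the bead chemiluminescence by keeping MITF from dimerizing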
AS interf DR: optically interferes with AlphaScreen signal in dose response; shares compounds with MITF primary; AlphaScreen optical interference counterscreen, cell-free; IC50, µM; hit rate 6% among 480; AID 1259373; call rule not given here
AlphaScreen intf2: optically interferes with AlphaScreen signal; shares compounds with MITF primary; LysRS AlphaScreen counterscreen, signal interference, triplicate; inhibition, % at 2.6 µM; hit rate 7.6% among 4,700; AID 1259376;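 active = inhibition above a cutoff derived from the DMSO control wells, cut at about 30% in these data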
An asterisk follows results filed as active. An excerpt weighted towards active compounds, which were near 3.4% of everything screened.

Results for CCOCCCNC(=O)c1c(N)n(CCCOC)c2nc3ccccc3nc12 ?
FBW7 act: 0; TEAD-YAP inh: 1; MITF primary: -26; GPR151 ag: 1

Results for N#Cc1ccc(Cl)cc1NC(=O)c1cccn(Cc2ccccc2)c1=O ?
FBW7 act: 0; TEAD-YAP inh: 6; MITF primary: 9; GPR151 ag: 0

What do the screens show for `Clc1ccc(CN2CCNCC2)cc1`?
FBW7 act: 0; TEAD-YAP inh: -11; MITF primary: 15; GPR151 ag: 0

What do the screens show for `COC(=O)C1=C(C(=O)OC)C2c3ccccc3C=CN2C(C(=O)OC)=C1C(=O)OC` (stereo not drawn)?
FBW7 act: 1; TEAD-YAP inh: 3; MITF primary: 51*; GPR151 ag: 1; MITF confirm: 51*; AlphaScreen intf2: 14

Results for COc1cccc(CN2CCN(Cc3cccc(Br)c3)CC2)c1 ?
FBW7 act: 0; TEAD-YAP inh: 2; MITF primary: 63*; GPR151 ag: -1; MITF confirm: 13; AlphaScreen intf2: 16

What do the screens show for `O=C(COc1ccc(Br)cc1)N1CCN(Cc2ccccc2)CC1`?
FBW7 act: 0; TEAD-YAP inh: 3; MITF primary: 39; GPR151 ag: 0

How did CCOc1ccc(CN2CCN(Cc3ccccc3F)CC2)cc1 do in these assays?
FBW7 act: 0; TEAD-YAP inh: 12; MITF primary: 75*; GPR151 ag: 0; MITF confirm: 8; AlphaScreen intf2: 9

What do the screens show for `C[C@H]1CCC/C=C/C2C[C@H](O)C[C@H]2[C@H](O)/C=C/C(=O)O1` (stereo partly drawn)?
FBW7 act: 2.1*; MITF primary: 3; GPR151 ag: 2

Results for CCn1nc(-c2ccccc2)nc2c(=O)n(C)c(=O)nc1-2 ?
FBW7 act: -2; TEAD-YAP inh: -32; MITF primary: 5; GPR151 ag: -8

Results for COc1ccc(C2C([N+](=O)[O-])=C(N)Oc3c2c(=O)oc2ccccc32)cc1OC (stereo not drawn) ?
FBW7 act: 0; TEAD-YAP inh: -7; MITF primary: 19; GPR151 ag: 1

What do the screens show for `COc1cccc(CCNCc2ccccc2[N+](=O)[O-])c1`?
FBW7 act: 1; TEAD-YAP inh: -12; MITF primary: 41; GPR151 ag: 0

Results for CCN1CCN(Cc2ccc(SC)cc2)CC1 ?
FBW7 act: 0; TEAD-YAP inh: 4; MITF primary: 39; GPR151 ag: 1

Results for COc1cccc(N2CCN(Cc3cccc([N+](=O)[O-])c3)CC2)c1 ?
FBW7 act: 0; TEAD-YAP inh: -10; MITF primary: 51*; GPR151 ag: 1; MITF confirm: 4; AlphaScreen intf2: 4

What do the screens show for `Cc1ccc(OCC(=O)N2CCN(Cc3cccc(C)c3)CC2)cc1`?
FBW7 act: 0; TEAD-YAP inh: 8; MITF primary: 51*; GPR151 ag: 0; MITF confirm: 1; AlphaScreen intf2: 3

Results for CCc1ccc(CN2CCN(Cc3ccc(Cl)cc3)CC2)cc1 ?
FBW7 act: 0; TEAD-YAP inh: 4; MITF primary: 76*; GPR151 ag: 0; MITF confirm: 11; AlphaScreen intf2: 18

How did CCOC(=O)C1C2NC(=S)N(c3ccc(Cl)cc3)C1(C)Oc1ccc(OC)cc12 (stereo not drawn) do in these assays?
FBW7 act: 0; TEAD-YAP inh: 50*; MITF primary: 19; GPR151 ag: -1

What do the screens show for `CCP(=O)(CC)Nc1cccc(C(F)(F)F)c1`?
FBW7 act: 0; TEAD-YAP inh: 8; MITF primary: 8; GPR151 ag: 1

What do the screens show for `COc1ccccc1CC(C)NCCN(C)C` (stereo not drawn)?
FBW7 act: 0; TEAD-YAP inh: -7; MITF primary: 12; GPR151 ag: 0

Results for COc1ccc(CN2CCN(Cc3ccccc3C)CC2)cc1 ?
FBW7 act: 0; TEAD-YAP inh: -7; MITF primary: 75*; GPR151 ag: 1; MITF confirm: -3; AlphaScreen intf2: 10

How did CCC(C)N1CCN(Cc2ccccc2Br)CC1 (stereo not drawn) do in these assays?
FBW7 act: 0; TEAD-YAP inh: 9; MITF primary: 83*; GPR151 ag: -1; MITF confirm: 10; AlphaScreen intf2: 9

Results for CCOC(=O)C1C2NC(=S)N(c3cccc(Cl)c3)C1(C)Oc1c(OC)cccc12 (stereo not drawn) ?
FBW7 act: 0; TEAD-YAP inh: 3; MITF primary: 52*; GPR151 ag: -1; MITF confirm: 34*; AS interf DR: >5.1; AlphaScreen intf2: 15

What do the screens show for `CCCC(=O)NC(Oc1ccccc1[N+](=O)[O-])C(Cl)(Cl)Cl` (stereo not drawn)?
FBW7 act: 0; TEAD-YAP inh: 2; MITF primary: 12; GPR151 ag: 0

How did Brc1ccccc1CN1CCN(Cc2ccc3c(c2)OCO3)CC1 do in these assays?
FBW7 act: 0; TEAD-YAP inh: 4; MITF primary: 60*; GPR151 ag: -1; MITF confirm: 4; AlphaScreen intf2: 10

Results for Cc1cccc(CC(=O)N2CCN(Cc3nc4ccccc4[nH]3)CC2)c1 ?
FBW7 act: -1; TEAD-YAP inh: 7; MITF primary: 55*; GPR151 ag: 1; MITF confirm: 9; AlphaScreen intf2: 19

What do the screens show for `Cc1cccc(CN2CCN(Cc3ccc(Cl)cc3)CC2)c1`?
FBW7 act: 0; TEAD-YAP inh: 10; MITF primary: 59*; GPR151 ag: 0; MITF confirm: 9; AlphaScreen intf2: 16

What do the screens show for `COc1cccc(C(c2c(O)[nH]c(=S)[nH]c2=O)N2CCOCC2)c1OC` (stereo not drawn)?
FBW7 act: 0; TEAD-YAP inh: -12; MITF primary: 9; GPR151 ag: 0

Results for CC1(C)CC(=O)c2sc(N[N+](=O)[O-])nc2C1 ?
FBW7 act: 0; TEAD-YAP inh: -13; MITF primary: 84*; GPR151 ag: 0; MITF confirm: -1; AlphaScreen intf2: -4

Results for CCOC(=O)C1C2NC(=S)N(c3ccccc3OC)C1(C)Oc1c(OCC)cccc12 (stereo not drawn) ?
FBW7 act: 0; TEAD-YAP inh: -1; MITF primary: 16; GPR151 ag: -1

What do the screens show for `COc1cc(/C=C(\C#N)c2nn(CCO)c(N)c2C#N)ccc1OCc1c(F)cccc1Cl`?
FBW7 act: 0; TEAD-YAP inh: 20; MITF primary: 2; GPR151 ag: -1

Results for COc1cccc(CN2CCN(c3ccc([N+](=O)[O-])cc3)CC2)c1 ?
FBW7 act: 0; TEAD-YAP inh: 4; MITF primary: 40; GPR151 ag: 4

What do the screens show for `O=C(/C=C/c1ccccc1)Nc1ccccc1Cl`?
FBW7 act: 0; TEAD-YAP inh: -55; MITF primary: 1; GPR151 ag: -4

What do the screens show for `COc1ccc(CN2CCN(C)CC2)cc1Br`?
FBW7 act: 1; TEAD-YAP inh: 7; MITF primary: 73*; GPR151 ag: 1; MITF confirm: 3; AlphaScreen intf2: 10
